Measurements as given in PubChem BioAssay (NCI).
About 79,000 compounds went through this panel and 15% of them were active in at least one assay; those are over-represented in the sample as a whole. A number with no mark means an inactive call. Activity calls are given as the source filed them. Cut-off read from the data, not from the text of the source: active = growth inhibition above about 70%; inactive = the rest.

Tests used:
[1] = NCI Yeast Anticancer Drug Screen. Data for the rad50 strain (AID 155);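 note: 0% = growth of vehicle-only cultures of the same strain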; conditions: S. cerevisiae rad50 strain growth inhibition; at 50.0 µM; stronger effect = higher value
How it was run: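 Readout: growth inhibition relative to vehicle-treated cultures. Compound exposure was carried out in a genetically defined yeast strain deficient in DNA damage repair.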

[2] = NCI Yeast Anticancer Drug Screen. Data for the mec2-1 strain (AID 157); conditions: S. cerevisiae mec2-1 strain, at 50.0 µM, stronger effect = higher value
How it was run: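 Compounds were applied to mec2-1 yeast cells. Their growth was then compared with that of vehicle-treated cultures to give growth inhibition.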

[3] = NCI Yeast Anticancer Drug Screen. Data for the sgs1 mgt1 strain (AID 161);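 note: 0% = growth of cultures given vehicle only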; conditions: S. cerevisiae sgs1 mgt1 strain, at 50.0 µM, stronger effect = higher value
How it was run: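 Compounds are added to genetically altered yeast, and growth is compared with cultures given vehicle alone to give percent inhibition.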

[4] = NCI Yeast Anticancer Drug Screen. Data for the cln2 rad14 strain (AID 165);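 note: 0% = growth equal to vehicle treated cultures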; conditions: S. cerevisiae cln2 rad14 strain, at 50.0 µM, stronger effect = higher value
How it was run: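 Strain: cln2 rad14 yeast, altered in cell cycle control and DNA damage repair. Read-out: growth inhibition vs vehicle.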

[5] = NCI Yeast Anticancer Drug Screen. Data for the bub3 strain (AID 167); conditions: S. cerevisiae bub3 mutant strain, at 50.0 µM, stronger effect = higher value
How it was run: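 Readout: yeast growth inhibition, expressed relative to vehicle-only wells. The test organism is a mutant strain from a panel with lesions in DNA repair or checkpoint genes.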

[6] = NCI Yeast Anticancer Drug Screen. Data for the mlh1 rad18 strain (AID 175); conditions: S. cerevisiae mlh1 rad18 strain growth inhibition; at 50.0 µM; stronger effect = higher value
How it was run: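 A repair-deficient yeast strain is exposed to test compound, and growth is scored relative to vehicle-treated controls.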

Structure (SMILES)	growth inhibition [1]	growth inhibition [2]	growth inhibition [3]	growth inhibition [4]	growth inhibition [5]	growth inhibition [6]
O=c1ccc2cc3c(cc2[nH]1)OCO3	2.5%	-1.25%	-4.2%	-39.5%	-9.2%	7.05%
CSc1cccc(NC(=S)NN/C(=N/S(=O)(=O)c2ccccc2)N2CCCC2)c1	6.3%	-17.6%	-1.35%	2.3%	-2.9%	-1.2%
CN(C)CCOC(=O)COc1ccc(Cl)cc1	-10.2%	26.6%	9.9%	38%	28.9%	21.4%
CN1c2ccccc2Oc2ccc3ccccc3c21	13.8%	-24.6%	0.95%	-4.3%	-8.2%	12.8%
Cc1cc(C23OC4COC(C)(C)OC4C2OC(C)(C)O3)nc2ccccc12 (stereo unspecified)	-1.35%	13.6%	18.6%	-22.1%	13.1%	23.6%
CCCCCCCCCCCCCCCCCCC(CO)CO	-22.4%	-20.6%	-8.65%	-45%	-10.2%	1.8%
COc1cc(CNCCO)cc(OC)c1	22.2%	8.8%	-1.35%	-15.1%	19.6%	13%
CC(=O)OCCn1cnc2c(NCC=C(C)C)ncnc21	-28.4%	-12.4%	-40%	0.75%	7.5%	-45%
C=CCNC(=S)Nc1ccc(OC(=O)NC(C)(C)C)cc1	2%	29.4%	26.4%	-16.8%	25.3%	0.1%
O=S(=O)(O)C(O)C(F)(F)C(F)(F)C(F)(F)F (stereo unspecified)	16.2%	-1.75%	22.9%	-37.8%	-30.6%	19.9%
CS(=O)(=O)N1CC(CCl)c2ccc(NO)cc21 (stereo unspecified)	43.5%	27.9%	24.9%	17.3%	0.45%	-32.4%
CCOC(=O)/C(=C/c1ccc(N(C)C)cc1)N(CC)CC	-34.2%	-10.2%	-14.9%	13.4%	7.25%	-18.6%
CC1(C)CNC[C@](C)(OCc2ccccc2)N1	-24.4%	-29.1%	-11.3%	11.2%	10.9%	-4.7%
CCOC(=C\C=C\C1=[N+](C)c2ccccc2C1(C)C)/C=C/C=C1/N(C)c2ccccc2C1(C)C	17.6%	87.6% (active)	34.2%	82.5% (active)	81.8% (active)	27.6%
O=[N+]([O-])c1ccc(-c2cn(-c3ccc(Cl)cc3)cn2)cc1	2.75%	-4.15%	7.5%	3.35%	-1.85%	-5.7%
CCC(O)CNCc1ccnc2ccc(OC)cc12 (stereo unspecified)	3.3%	2.9%	0.45%	-45.4%	-4.1%	-12.1%
CC(=C(C#N)C#N)c1ccccc1	11%	2.5%	13.1%	6.45%	2.8%	5.45%
C(=C\c1ccco1)/c1ccco1	25.1%	11.2%	12.3%	9.85%	-20.9%	-25.9%
CC1(C)C=C(C(=O)ON2C(=O)CCC2=O)C(C)(C)N1O	-4.85%	-25.9%	-14.5%	12.7%	-19.1%	-16.1%
C/C=C(/C)C(=O)O[C@H]1CC[N+]2([O-])CC=C(COC(=O)[C@@](O)([C@H](C)OC)C(C)(C)O)[C@H]12 (stereo partly specified)	-13.1%	-5.1%	-3.45%	7.5%	6.75%	12.5%
OCC(Cl)(Cl)C(Cl)(Cl)CO	8.2%	-14.5%	-12.7%	-0.95%	-28.6%	-17.8%

Structure (SMILES)	growth inhibition [1]	growth inhibition [2]	growth inhibition [3]	growth inhibition [4]	growth inhibition [5]	growth inhibition [6]
CCOC(=O)c1c(-c2ccc(Cl)cc2)c(C#N)c(=S)n(C2OC(COC(C)=O)C(OC(C)=O)C(OC(C)=O)C2OC(C)=O)c1C (stereo unspecified)	-0.4%	-8.75%	-1.75%	24.1%	17.5%	5.7%
COc1cc(OC)cc(C2OC3=C(Nc4ccccc4N3)C2=O)c1 (stereo unspecified)	12.8%	16.1%	23.2%	19.4%	19.4%	28.1%
C/C(C=C(C#N)C#N)=C\c1cccc(F)c1	55.7%	28.3%	50.6%	48.1%	17.5%	53.8%
O=C(Nc1ccccc1)C1CC2C=CC1C2 (stereo unspecified)	2.3%	-4.3%	4%	-3.9%	-7.3%	1.55%
C/C=N\N1C(=O)c2ccccc2C1=O	11.5%	13.7%	13.8%	9.1%	19.4%	14.8%
O=[N+]([O-])c1ccc(S(=O)(=O)Nc2ccccc2-c2ccccc2)cc1	99% (active)	99% (active)	99.3% (active)	98.2% (active)	98.8% (active)	98.7% (active)
CCOc1ccc(/C=C2/C(=O)N(/C=C3/C(=O)Oc4ccccc4C3=O)C(=NC(C)=O)N2C)cc1	8.75%	-13%	-10.8%	12.7%	-1.85%	2.35%
CC1=N/C(=C/c2ccccc2)C(=O)O1	7.6%	0.75%	11.6%	-26.7%	12.5%	10%
CN(C)CCC(=O)Cc1ccccc1	-8.8%	-12.3%	-4.55%	-8.15%	-26.1%	0.95%
CCCCCCOC(=O)c1ccccc1Cl	5.75%	9.35%	-3.05%	-16.9%	26.4%	34.2%
O=C(Nc1ccc(Cl)cc1)Nc1nnc(-c2ccc(-c3nnc(NC(=O)Nc4ccc(Cl)cc4)o3)cc2)o1	28.4%	0.4%	26.4%	-34.3%	18%	21.6%
CNc1ncnc2c1cnn2-c1ccc(Cl)cc1	-15.8%	-6.85%	-6.75%	-37.4%	0.3%	4.25%
C/C=C(\C)C(=O)OC1C2C(C)C(=O)OC2C(O)C(C)C2C=CC(=O)C21C (stereo unspecified)	-21.1%	-23.5%	-7.9%	9.4%	-21.4%	6.5%
CN(C)c1ccc(/C=N\NC(=S)NN2CCN(NC(=S)N/N=C\c3ccc(N(C)C)cc3)CC2)cc1	30.2%	11.1%	5.2%	4.85%	1.55%	27.8%
N#Cc1cccc(N(C(=O)c2ccccc2)c2ccccc2)n1	4.35%	7.9%	-4.5%	0.1%	41%	24.9%
COc1ccc(C(=O)/C=C/c2ccc(OCC(=O)O)cc2)cc1	22.6%	12.3%	18.1%	21.8%	-5.75%	42.8%
CC(CC(=O)O)(CC(=O)O)c1ccccc1	19.6%	-35.5%	-11.2%	-7.3%	-7.05%	-35.1%
C/C(=N/NC(N)=S)c1ccc[nH]1	-18.1%	-14.2%	-3.75%	20.9%	-39%	-10.4%
Cc1cccc(C(O)c2ccccn2)c1O (stereo unspecified)	-3.85%	-4.45%	-6.8%	-4.45%	-3.8%	3.1%
COC(=O)C(=O)C(C(=O)c1cccc2ccccc12)c1nc2n(c1O)C(=N)N=N2 (stereo unspecified)	18.4%	4.45%	11.6%	-4.9%	-2.75%	0.8%
